High-throughput results as filed in PubChem BioAssay.
tim10-1 inh: growth inhibitors of tim10-1 mutant yeast, primary screen, luminescence, uHTS. 330,000 compounds, 2.2% hits. inhibition, % at 20 µM. S. cerevisiae tim10-1 ts strain growth, BacTiter-Glo, 24 h. AID 463190, 2010;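 active = inhibition of at least 40%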;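 also: mutant grown at 25 °C; 0% = DMSO wells with yeast and 100% = wells holding no yeast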
TIM10 inh: growth inhibitors of isogenic TIM10 control yeast, primary screen, counter-screen for tim10-1 yeast inhibitor project, luminescence, uHTS; S. cerevisiae TIM10 strain growth, BacTiter-Glo luminescence, 24 h; AID 463195, 2010; 330,000 compounds, 1.4% hits; inhibition, % at 10 µM;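 active = inhibition of 40% or more at the single tested concentration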;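 also: wild-type TIM10 isogenic control strain grown at permissive 25 °C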
PfHsp90 yeast 2: growth inhibition of PfHsp90-expressing yeast, primary screen, antimalarial PfHsp90 inhibitor project, S. cerevisiae, BacTiter-Glo luminescence, single point, set 2; inhibition, % at 9.4 µM; 310,000 compounds, 0.32% hits; BacTiter-Glo ATP, 48 h; yeast lacking PDR1 and PDR3 efflux regulators;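 active = every replicate shows inhibition above about 80%, whatever the replicate mean, limit read from the data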;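 also: 0% = DMSO neutral controls and 100% = 20 µM radicicol positive controls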
NLRP3 yeast inh: NALP3 inflammasome inhibitors in reconstituted yeast, primary screen, luminescence, uHTS | 330,000 compounds, 0.39% hits | Yeast reconstituted NLRP3/ASC/caspase-1, beta-gal luminescence, 24 h | inhibition, % at 10 µM;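 active = inhibition of 50% or more; inactive = inhibition below 50%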;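 also: plate controls were induced DMSO wells for no effect and uninduced yeast grown without galactose for full effect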
NALP1 yeast inh: NALP1 inflammasome inhibitors in reconstituted yeast, colorimetric, S. cerevisiae, triplicate retest; inhibition, % at 10 µM; AID 2071, 2009; S. cerevisiae NALP1/ASC/caspase-1 growth, X-gal OD620, 72 h; 280,000 compounds, 0.61% hits; in the data active = inhibition mostly above about 24%, no sharp cut-off; inactive = mostly below about 32%
tim23-1 inh: growth inhibitors of tim23-1 mutant yeast, primary screen, luminescence, uHTS | inhibition, % at 20 µM | 330,000 compounds, 1.3% hits | S. cerevisiae tim23-1 growth, BacTiter-Glo luminescence, 24 h;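 active = growth inhibition of the mutant yeast at or above 50%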;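 also: temperature-sensitive mutant grown at 25 °C; plate controls were DMSO-treated mutant yeast for no effect and medium wells lacking yeast for full effect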
tim10-1 confirm: growth inhibitors of tim10-1 mutant yeast, confirmation, single concentration, luminescence, S. cerevisiae; shares compounds with tim10-1 inh; S. cerevisiae tim10-1 ts strain growth, BacTiter-Glo, 24 h; inhibition, % at 20 µM; 7,400 compounds, 56% hits; AID 463213, 2010;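 active = inhibition of yeast growth at or above a set limit in either of two repeat tests at 20 µM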;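 also: tim10-1 mutant grown at permissive 25 °C to find synthetic lethal compounds; 0% = DMSO yeast wells and 100% = medium wells without yeast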
* marks the source's active call; other numbers are inactive results. In the library only some 4.2% were active in any assay of this set; here they are far more common.

`Cc1cc(OC(F)F)ccc1NC(=S)NCCc1ccccc1` gave tim10-1 inh 48*, TIM10 inh 28, PfHsp90 yeast 2 0, NLRP3 yeast inh 33, NALP1 yeast inh 6, tim23-1 inh 33 and tim10-1 confirm 16.
`COc1cc2c(cc1NC(=S)Nc1cccc3ccccc13)oc1ccccc12` gave tim10-1 inh 15, TIM10 inh 6, PfHsp90 yeast 2 -12, NLRP3 yeast inh 15, NALP1 yeast inh 21 and tim23-1 inh 13.
COc1ccc(-c2cc(C(=O)NC(C)c3ccccn3)c3ccccc3n2)cc1OC (stereo not given) was read as tim10-1 inh 23, TIM10 inh 19, PfHsp90 yeast 2 2, NLRP3 yeast inh -7 and tim23-1 inh 28.
Screening COc1ccc(CN(C)C(=O)c2cccc(S(=O)(=O)N3CCCc4ccccc43)c2)c(OC)c1OC returned PfHsp90 yeast 2 38.
Cc1cc(Cl)ccc1OCC(=O)OCC(=O)NCCNC(=O)COC(=O)COc1ccc(Cl)cc1C was read as PfHsp90 yeast 2 16.
For O=C(Oc1c(-c2ccccc2)c(=O)n2c3c(cccc13)CC2)c1ccc(Cl)cc1 the results were tim10-1 inh 33, TIM10 inh 25, PfHsp90 yeast 2 16, NLRP3 yeast inh 1, NALP1 yeast inh 5 and tim23-1 inh 48.
CCOC(=O)c1ccc(NC(=O)c2nc[nH]c2C(=O)N(C)Cc2ccccc2)cc1 was read as tim10-1 inh 42*, TIM10 inh 10, PfHsp90 yeast 2 16, NLRP3 yeast inh 11, tim23-1 inh 33 and tim10-1 confirm 28.
Cc1ccc(S(=O)(=O)/C=C/c2ccccc2)cc1 was read as tim10-1 inh 48*, TIM10 inh 18, PfHsp90 yeast 2 2, NLRP3 yeast inh 22, NALP1 yeast inh 26, tim23-1 inh 48 and tim10-1 confirm 26.
COC(=O)N/N=C/c1ccc([N+](=O)[O-])o1 was read as tim10-1 inh 20, TIM10 inh 6, PfHsp90 yeast 2 -10, NLRP3 yeast inh -2, NALP1 yeast inh 3 and tim23-1 inh 22.
For O=C(O)CN1C(=O)/C(=C\C(Br)=C\c2ccccc2)SC1=S the results were tim10-1 inh 43*, TIM10 inh 29, PfHsp90 yeast 2 -8, NLRP3 yeast inh 9, NALP1 yeast inh -16, tim23-1 inh 21 and tim10-1 confirm 35*.
CCOc1ccc(S(=O)(=O)N2CCN(c3ccccc3F)CC2)c2cccnc12 was read as tim10-1 inh 45*, TIM10 inh 22, PfHsp90 yeast 2 -4, NLRP3 yeast inh 13, NALP1 yeast inh 37, tim23-1 inh 33 and tim10-1 confirm 25.
Screening O=C(COC(=O)c1cc(Cl)ccc1[N+](=O)[O-])Nc1cccc2ccccc12 returned tim10-1 inh 47*, TIM10 inh 38, PfHsp90 yeast 2 -16, NLRP3 yeast inh 12, NALP1 yeast inh 27, tim23-1 inh 32 and tim10-1 confirm 34*.
For CSc1ncccc1C(=O)OCC(=O)NC(C)C the results were tim10-1 inh -1, TIM10 inh -6, PfHsp90 yeast 2 3, NLRP3 yeast inh 10, NALP1 yeast inh 8 and tim23-1 inh -3.
Screening C=CCn1c(-c2cc3cccc(OC)c3o2)n[nH]c1=S returned tim10-1 inh 44*, TIM10 inh 16, PfHsp90 yeast 2 10, NLRP3 yeast inh 18, NALP1 yeast inh -11, tim23-1 inh 42 and tim10-1 confirm 19.
`CCN(C(=O)CSc1nnc(COc2cccc(C)c2)o1)c1nc(C)cs1` gave tim10-1 inh -12, TIM10 inh 12, PfHsp90 yeast 2 8, NLRP3 yeast inh 1, NALP1 yeast inh -2 and tim23-1 inh -2.
`CC(=O)c1ccc(NC(=S)Nc2cccc3ccccc23)cc1` gave tim10-1 inh 41*, TIM10 inh 29, PfHsp90 yeast 2 23, NLRP3 yeast inh 17, NALP1 yeast inh 11, tim23-1 inh 23 and tim10-1 confirm 22.
Screening O=S(=O)(CCNCc1ccccc1)NC1CCCCC1 returned PfHsp90 yeast 2 5.
For COc1ccc2cc(C(=O)N/N=C/c3cc(OC)c(OC)c(OC)c3)[nH]c2c1 the results were tim10-1 inh 40*, TIM10 inh 29, PfHsp90 yeast 2 1, NLRP3 yeast inh 3, NALP1 yeast inh 15, tim23-1 inh 39 and tim10-1 confirm 26.
`COc1ccc(C(=O)CC(=O)c2ccc(OC)cc2)cc1` gave tim10-1 inh 16, TIM10 inh 12, PfHsp90 yeast 2 1, NLRP3 yeast inh 39, NALP1 yeast inh 9 and tim23-1 inh 6.
For O=C1CC(Sc2ncccn2)C(=O)N1c1ccccc1 (stereo not given) the results were tim10-1 inh 20, TIM10 inh 10, PfHsp90 yeast 2 -5, NLRP3 yeast inh 3, NALP1 yeast inh 8 and tim23-1 inh 22.
CN(c1ccc(C(=O)N2CCN(Cc3ccccc3)CC2)cc1)S(=O)(=O)c1ccc(Cl)cc1 was read as tim10-1 inh 34, TIM10 inh 9, PfHsp90 yeast 2 21, NLRP3 yeast inh 26, NALP1 yeast inh 21 and tim23-1 inh 14.
Screening Cc1ccc(CNc2nc(-c3cccnc3)nc3ccccc23)cc1 returned tim10-1 inh 31, TIM10 inh -5, PfHsp90 yeast 2 2, NLRP3 yeast inh 16, NALP1 yeast inh 10 and tim23-1 inh 43.
Screening O=S(=O)(NC1C2CC3CC(C2)CC1C3)c1ccccc1 (stereo not given) returned tim10-1 inh 19, TIM10 inh 21, PfHsp90 yeast 2 -1, NLRP3 yeast inh 39 and tim23-1 inh 45.
Screening COc1cc(-c2nc(-c3cccc(C(F)(F)F)c3)no2)cc(OC)c1OC returned tim10-1 inh 41*, TIM10 inh 35, PfHsp90 yeast 2 -7, NLRP3 yeast inh -8, tim23-1 inh 10 and tim10-1 confirm 31*.
For COc1ccc(-c2cc(-c3ccccc3)c(C#N)c(S(C)=O)n2)cc1 (stereo not given) the results were tim10-1 inh 45*, TIM10 inh 24, PfHsp90 yeast 2 5, NLRP3 yeast inh 2, NALP1 yeast inh 16, tim23-1 inh 34 and tim10-1 confirm 30*.
